Drawing on PubChem BioAssay (NCI), this text covers growth for 25 compounds.

Common to all, as to assay: NCI-60 one-dose screen, 48 h (100 = growth as untreated, 0 = no growth, -100 = all killed)
Experiment [1] deals with SK-MEL-2 melanoma. The following applies: 10 µM unless noted.
In experiment [2] the test system is EKVX NSCLC. The conditions noted are these: 10 µM unless noted.
In experiment [3] the test system is SN12C renal. The following applies: 10 µM unless noted.
The test system of experiment [4] is UO-31 renal. The conditions noted are these: 10 µM unless noted.
The subject of experiment [5] is TK-10 renal. The conditions noted are these: 10 µM unless noted.
In experiment [6] the test system is ACHN renal. The conditions noted are these: 10 µM unless noted.
The subject of experiment [7] is CAKI-1 renal. The conditions noted are these: 10 µM unless noted.
The test system of experiment [8] is A498 renal. The following applies: 10 µM.
Experiment [9] deals with HL-60(TB) leukemia. The following applies: 10 µM unless noted.
Experiment [10] relates to CCRF-CEM leukemia. The conditions noted are these: 10 µM unless noted.

Compounds without any hit were thinned out: in the full panel of roughly 83,000, 20% have a hit.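 The endpoint reported here, percent growth, reads 100 for growth as untreated, 0 for no net growth and -100 for all cells dead.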 Values without a mark were called inactive. Activity calls are given as the source filed them. Rule for the calls: active = growth percent below 10; inactive = the rest.

As for `CCN(CC)CCOC(=O)C(OC(C)C)(c1ccccc1)c1ccccc1`, the growth in experiment [1] was 88.2%; in experiment [2], 93.5%; in experiment [3], 106%; in [4], 79.1%; in experiment [5], 89%; in experiment [6], 104%. For the same compound, the growth in experiment [7] was 87.2%; in [8], 72.6%; in [9], 99.6%; in [10], 102%.

With `COC(=O)[C@]12CCC(C)(C)C[C@H]1[C@H]1C(=O)C[C@@H]3[C@@]4(C)C[C@@]5(CC(C)(C)[C@@H]4CC[C@@]3(C)[C@]1(C)CC2)OO[C@@](C)(C(F)(F)F)O5`, the growth in [1] was 92.3%; in experiment [2] it was 93.6%; in [3] it was 92.4%; in experiment [4], 87.8%; in [5] it was 95.7%; in experiment [6], 93.6%. For the same compound, the growth in experiment [7] is 68.7%; in experiment [8], 78.2%; in experiment [9] it was 101%; in experiment [10], 94.8%.

With `O=C(CC1(O)C(=O)Nc2ccc(Cl)cc21)c1ccc(C(=O)NCC2CCC3(CC2)OOC2(CCCCC2)OO3)cc1` (stereo not given), the growth in experiment [1] is 12.7%; in experiment [2], -64.2% (active); in [3], 28.2%; in experiment [4], -81.1% (active); in experiment [5] it was -52.7% (active); in [6], -87.3% (active). Also, the growth in experiment [7] was -85.9% (active); in experiment [8], 26.9%; in [9] it was -62% (active); in [10], -41.3% (active).

For `CC(C)=CCc1c(O)c(C(=O)CC(C)C)c(O)c2c(-c3ccccc3)cc(=O)oc12`, the growth was 40.5% in experiment [1]; 36.7% in experiment [2]; 33.7% in experiment [3]; 44.9% in experiment [4]; 56.8% in [5]; 59.4% in experiment [6]. Moreover, the growth is 52.4% in [7], 32.6% in experiment [8], 27.5% in experiment [9] and 23.6% in experiment [10].

`CC(=O)O[C@H]1C(=O)[C@@]2(C)[C@H]([C@H](OC(=O)c3ccccc3)[C@]3(O)C[C@H](OC(=O)[C@H](OC(=O)OC[C@H]4COC(C)(C)O4)[C@@H](NC(=O)c4ccccc4)c4ccccc4)C(C)=C1C3(C)C)[C@]1(OC(C)=O)CO[C@@H]1C[C@@H]2O`: the growth in [1] is 14.3%; in [2], 27.1%; in experiment [3], 22.5%; in experiment [4], 33.8%; in [5], 25.6%; in [6] it was 34.5%. Moreover, the growth was 20.7% in experiment [7], 21.1% in [8], 3.13% (active) in experiment [9] and 17% in experiment [10].

Consider `CC12CCC3C(CCC4=CC(=O)CCC43CF)C1CCC2=O` (stereo not given), for which the growth in experiment [1] is 97.2%; in experiment [2], 94.8%; in [3], 113%; in experiment [4], 87.8%; in experiment [5], 115%; in experiment [6], 120%. In addition, the growth was 111% in [7], 111% in [8], 113% in experiment [9] and 88.2% in [10].

For the compound `CC1=C(CN)C2=C(C)C3(CC3)[C@@](C)(O)C(=O)C2=C1`, the growth in experiment [1] was 98.5%; in experiment [2] it was 102%; in [3] it was 90.2%; in [4] it was 90.3%; in experiment [5] it was 102%; in experiment [6], 97.3%. The growth is 94.7% in [7], 68.6% in experiment [8], 88.2% in experiment [9] and 110% in experiment [10].

In the case of `CCCC(=O)O[C@@H]1C[C@H]2C[C@@H](O[C@@H]3O[C@@H](C)[C@@H](O)[C@@H](O)[C@H]3OC)C[C@@H](C[C@@H](C)/C=C/C=C\C[C@@H]3O[C@@H](C[C@@H]3C)[C@@H](O)C[C@H]3C[C@@]1(O)C(=O)O3)O2`, the growth was 57.8% in [1]; 22.6% in [2]; 58.7% in experiment [3]; 34.2% in experiment [4]; 29% in [5]; 62% in experiment [6]. For the same compound, the growth in [7] was 60.9%; in experiment [8], 79.9%; in [9], 29.9%; in experiment [10], 50.9%.

Take `Cc1cc(C)cc(Nc2nc3c(s2)CC[C@@]2(C)C3=CC[C@@H]3[C@@H]2CC[C@]2(C)C(=O)CC[C@@H]32)c1`: the growth in [1] was 54.9%; in experiment [2], 89.4%; in [3], 54.2%; in experiment [4], 59.4%; in experiment [5], 77.6%; in [6] it was 63.4%. For the same compound, the growth is 47.4% in experiment [7], 78% in [8], 57.6% in experiment [9] and 3.37% (active) in [10].

As to `CC[S][Hg][Cl]`, the growth in [1] is 105%; in experiment [2] it was 106%; in [3], 105%; in [4] it was 87.9%; in experiment [5], 115%; in [6], 101%. The growth in experiment [7] is 89.7%; in experiment [8], 115%; in [9], 113%; in experiment [10], 93.4%.

`COc1cc2c(cc1OCCCCn1c(-c3cccs3)nc3ccccc31)N=C[C@@H]1CCCN1C2=O`: the growth was -52.4% (active) in experiment [1]; 4.43% (active) in experiment [2]; 2.49% (active) in [3]; -58.3% (active) in experiment [4]; -22.8% (active) in experiment [5]; -10% (active) in experiment [6]. In addition, the growth in experiment [7] was -22% (active); in [8], -53.9% (active); in experiment [9] it was -18.7% (active); in [10], -25.7% (active).

On to `CC(=O)O[C@H]1CC[C@H]2[C@@H]3CC=C4c5nc(-c6ccccc6)sc5CC[C@]4(C)[C@H]3CC[C@]12C`, for which the growth in experiment [1] was 82%; in [2], 79.6%; in [3] it was 85.5%; in experiment [4], 78.2%; in experiment [5], 92.4%; in experiment [6] it was 91.8%. The growth in experiment [7] was 67.5%; in experiment [8] it was 75.2%; in [9], 82.1%; in experiment [10], 28.4%.

As to `Cc1cc(N(CCCl)CCCl)ccc1/C=N\NC(=O)c1ccncc1`, the growth is 120% in [1]; 94.3% in experiment [2]; 64.5% in [3]; 82.5% in experiment [4]; 93.1% in experiment [5]; 73.9% in experiment [6]. Besides, the growth in experiment [7] was 33.2%; in experiment [8], -94.9% (active); in experiment [9] it was 53.4%; in [10] it was 68.2%.

For the compound `COC(=O)[C@@H](C)C[C@H](Cc1ccccc1)NC(=O)c1csc([C@@H](C[C@H](C(C)C)N(C)C(=O)[C@@H](NC(=O)CN(C)C)C2CC2)OC(C)=O)n1`, the growth is 11.6% in [1]; 46.3% in [2]; 46.8% in experiment [3]; 41.6% in [4]; 45.5% in [5]; 25.3% in [6]. In addition, the growth is 63.5% in experiment [7], 0.468% (active) in experiment [8], -27% (active) in [9] and 10.3% in [10].

For the compound `Nc1ccc2c(c1)oc1ccccc12`, the growth is 102% in [1]; 83.5% in experiment [2]; 94.6% in [3]; 69.3% in [4]; 135% in experiment [5]; 102% in experiment [6]. The growth in experiment [7] was 82.5%; in experiment [8], 103%; in experiment [9], 78.3%; in experiment [10], 55.6%.

Take `COc1ccc(/C=C/c2cc(OC)c(OC)c(OC)c2)cc1NC(=O)/C=C/c1ccc(F)cc1`: the growth was 49.6% in experiment [1]; 47.3% in experiment [2]; 39.6% in [3]; 39% in experiment [4]; 88.4% in [5]; 48.4% in experiment [6]. Besides, the growth is 33.9% in [7], -3.96% (active) in experiment [8], -20% (active) in experiment [9] and 11% in [10].

With `C1CCC2(CC1)OOCNCOO2`, the growth in experiment [1] was 102%; in [2] it was 99%; in experiment [3] it was 110%; in [4], 93.6%; in [5] it was 91.3%; in experiment [6] it was 110%. Besides, the growth is 93.1% in [7], 97.4% in experiment [8], 71.7% in experiment [9] and 99.5% in [10].

For the compound `O=Cc1cn(Cc2ccc(Cl)cc2)c2ccccc12`, the growth in experiment [1] was 82.7%; in experiment [2], 88.9%; in experiment [3], 89.6%; in experiment [4], 61.4%; in experiment [5], 0.213% (active); in experiment [6], 91.6%. Moreover, the growth in experiment [7] is -20.8% (active); in experiment [8] it was -89.8% (active); in [9], 97.7%; in [10], 89.6%.

`COc1ccc(/C(C)=C(\c2ccc(OCCN3CCOCC3)cc2)c2ccc(OC(=O)Cc3ccccc3)cc2)cc1`: the growth in experiment [1] was 96.1%; in [2], 97.7%; in experiment [3] it was 107%; in experiment [4], 97%; in experiment [5] it was 108%; in experiment [6], 101%. The growth in [7] was 97.5%; in experiment [8] it was 108%; in [9] it was 118%; in [10], 98.3%.

Consider `COC(=O)[C@@H](C)C[C@H](Cc1ccccc1)NC(=O)c1csc([C@@H](C[C@H](C(C)C)N(C)C(=O)[C@@H](NC(=O)[C@H]2CCCCN2C)C2CC2)OC(C)=O)n1`, for which the growth in experiment [1] is 5.26% (active); in experiment [2], 42.3%; in experiment [3] it was 43.5%; in experiment [4] it was 39%; in experiment [5] it was 38.6%; in [6], 19.6%. Also, the growth was 36.9% in experiment [7], 2.41% (active) in [8], -26.3% (active) in experiment [9] and 7.66% (active) in experiment [10].

For `CNC(=O)Oc1cccc(C(F)(F)F)c1`, the growth in [1] was 106%; in [2] it was 139%; in experiment [3], 93.7%; in experiment [4] it was 96.3%; in experiment [5] it was 105%; in experiment [6], 114%. For the same compound, the growth in [7] was 117%; in experiment [8], 106%; in experiment [9], 114%; in experiment [10] it was 90.6%.

For the compound `C[N+](C)(C)Cc1cc(Cl)ccc1O`, the growth in [1] was 99.7%; in [2] it was 115%; in [3], 106%; in experiment [4], 90.8%; in [5], 110%; in experiment [6], 95.9%. Besides, the growth is 106% in experiment [7], 90.1% in experiment [8], 87.4% in experiment [9] and 8.41% (active) in [10].

Regarding `O=C1NC(=O)C(=Cc2cn(C(=O)c3ccccc3)c3ccccc23)C(=O)N1`, the growth in [1] was 96.5%; in [2], 97.5%; in experiment [3], 91.9%; in experiment [4] it was 64.2%; in experiment [5] it was 138%; in experiment [6] it was 93.5%. The growth is 92.8% in [7], 115% in experiment [8], 108% in [9] and 104% in [10].

For the compound `CC(C)=CC1C(C(=O)OCc2cccc(Oc3ccccc3)c2)C1(C)C` (stereo not given), the growth is 108% in experiment [1]; 82.4% in experiment [2]; 94.5% in experiment [3]; 76.5% in [4]; 96.6% in experiment [5]; 91.6% in experiment [6]. Besides, the growth in [7] was 59.6%; in experiment [8], 69.6%; in [9] it was 119%; in experiment [10], 102%.

In the case of `CC(C)CCC(=O)O[C@H]1CC[C@H]2[C@@H]3CCC4=CC(=O)CC[C@]4(C)[C@H]3CC[C@]12C`, the growth is 115% in experiment [1]; 73.9% in [2]; 107% in [3]; 82.1% in experiment [4]; 100% in [5]; 98.5% in [6]. For the same compound, the growth in [7] was 88.5%; in experiment [8] it was 77.2%; in [9], 108%; in experiment [10] it was 104%.
